HCV inhibitor: inhibitors of hepatitis C virus infection; Huh7.5.1 HCVcc-Cre infection, luciferase reporter, 44 h; Potency, µM (top dose mostly 41.8 µM), without a hit: top-dose activity change, negative = inhibition, most hits filed as inhibitors; 340,000 compounds, 3.4% hits; AID 651820; active = well fitted inhibition curve with a large enough effect; inconclusive = small, poorly fitted or top-dose-only effect, or another doubt; inactive = no such curve, though single readings can be large or run the other way; note: potency is the fitted concentration of half-maximal effect
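A cell-based infection assay in which seeded cells (1,000 per well) receive test compound after 4 h, are inoculated with HCVcc-Cre at approximately 0.5 moi, and are incubated 44 h before luminescence detection.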
HCMV inh: blocks human cytomegalovirus replication; 410,000 compounds, 4.5% hits; AID 1259415; activity change, negative = inhibition, % at 57.5 µM; HFF cells, HCMV-luciferase reporter, 72 h; active compounds read low; in the data active = activity change below about -60%; inconclusive = no clear call, values can overlap the other calls; inactive = above about -39%
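Screen run at 2 compound doses on HFFs infected with reporter HCMV, MOI 1 PFU/cell. Luciferase activity from cell lysates at 72 h post infection gave inhibition relative to buffer-only and Salinomycin wells.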
Marburg entry inh: inhibitors of Marburg virus binding or cell entry; Marburg virus pseudotyped entry inhibition, cell reporter; Potency, µM (titrated, usually from 37.8 µM), inactives show at the highest dose activity change, negative = inhibition, most hits filed as inhibitors; 300,000 compounds, 1.8% hits; calls by dose curve; tested in HEK293 cells; note: potency is the fitted concentration of half-maximal effect
Vaccinia mCherry: vaccinia inhibition (mCherry reporter); Vaccinia virus mCherry reporter infection, fluorescence; Potency, µM (doses to about 36.5 µM), without a hit: at the top dose activity change, negative = inhibition, actives largely listed as inhibitors; 310,000 compounds, 0.63% hits; calls by dose curve; tested in A549 cells; note: potency is the fitted concentration of half-maximal effect; nearly all actives have a fitted effect of over 35% in size
Vaccinia Venus: vaccinia inhibition (Venus reporter) | 330,000 compounds, 0.46% hits | AID 720580 | Potency, µM (top dose mostly 36.5 µM), for inactives: at the top dose activity change, negative = inhibition, most hits filed as inhibitors | Vaccinia virus Venus reporter expression, fluorescence; calls by dose curve; tested in A549 cells; note: potency is the fitted concentration of half-maximal effect; nearly all actives have a fitted effect of over 30% in size
Lassa entry inh: inhibitors of Lassa virus binding or cell entry. Lassa virus pseudotype entry inhibition, cell reporter. Potency, µM (series often up to 37.9 µM), without a hit: at the top dose activity change, negative = inhibition, actives largely listed as inhibitors. 300,000 compounds, 1.2% hits. AID 540256; calls by dose curve; tested in HEK293 cells; note: potency is the fitted concentration of half-maximal effect; nearly all actives have a fitted effect of over 50% in size
An asterisk follows results filed as active; [ ] = another dose, or the depositor's remark. Sampled rows, rich in hits. Any-hit rate of the full collection: about 7.8%. % is set by controls: 0 for no effect and ±100 for the full control effect.

`Cc1cccc(CN(CC(=O)N/N=C/c2cccs2)S(=O)(=O)c2ccc(Cl)cc2)c1` gave HCV inhibitor 11µM*, HCMV inh -16, Marburg entry inh inconclusive, Vaccinia Venus inconclusive and Lassa entry inh inconclusive.
`COc1ccc(OC)c(N2CC(O)=C(c3nc4ccccc4s3)C2=N)c1` gave HCV inhibitor 25µM*, HCMV inh -9, Marburg entry inh inconclusive, Vaccinia mCherry -9%, Vaccinia Venus -26% and Lassa entry inh inconclusive.
O=C(Nc1nc(-c2cc3ccccc3oc2=O)cs1)c1ccco1 was read as HCV inhibitor -5%, HCMV inh -63*, Vaccinia mCherry -6% and Vaccinia Venus -12%.
`COc1ccc(-c2n[nH]c(C)c2-c2cnn(-c3ccccc3)c2)c(O)c1C` gave HCV inhibitor 11µM*, HCMV inh -77*, Marburg entry inh -27% and Lassa entry inh -16%.
`COc1cc(N)c(Cl)cc1C(=O)OCCN1CCCCC1` gave Marburg entry inh -14% and Lassa entry inh inconclusive.
CCOC(=O)N1CCC(NC(=O)c2cnn(-c3ccc(F)cc3F)c2C2CCN(C(=O)OC(C)(C)C)CC2)CC1 was read as HCMV inh active, Vaccinia mCherry -7%, Vaccinia Venus -16% and Lassa entry inh inconclusive.
COc1cc(-c2nc(-c3ccc4c(c3)[nH]c(=O)n4C)no2)cc(OC)c1OC was read as HCMV inh 13, Vaccinia mCherry 7%, Vaccinia Venus 13% and Lassa entry inh -19%[46.1 µM].
CC1=CC[C@@H](COc2ccccc2)O[C@@]2(C1)C(=O)Nc1cccc(Br)c12 was read as Marburg entry inh 4%[14.2 µM] and Lassa entry inh inconclusive.
`CCc1ccc(C2c3[nH]c4ccccc4c3CCN2C(=O)CNC(N)=O)cc1` (centres undefined) gave HCV inhibitor 29%, HCMV inh 11, Marburg entry inh -18%, Vaccinia mCherry -7%, Vaccinia Venus -7% and Lassa entry inh -23%.
For COc1cccc(N(C(=O)c2cccs2)c2nc3ccccc3s2)c1 the results were HCV inhibitor inconclusive, HCMV inh -101*, Marburg entry inh -11%, Vaccinia Venus -15% and Lassa entry inh inconclusive.
`Cc1sc2ncnc(N3CCC(C(=O)Nc4ccc(S(N)(=O)=O)cc4)CC3)c2c1C` gave HCV inhibitor inconclusive and HCMV inh -79*.
For ON=C1c2ccccc2-c2ccc(Br)cc21 the results were HCV inhibitor inconclusive, HCMV inh -63*, Marburg entry inh 27%, Vaccinia mCherry -24%, Vaccinia Venus -16% and Lassa entry inh 7%.
For CCS(=O)(=O)Nc1cc(-c2cn3ccc(C)cc3n2)ccc1C the results were HCMV inh 80, Marburg entry inh inconclusive, Vaccinia mCherry -21%, Vaccinia Venus -10% and Lassa entry inh inconclusive.
Screening O=C(Nc1ccc(C(F)(F)F)cc1)c1cc(-c2cccnc2)nc2ccc(Br)cc12 returned HCV inhibitor -1%, HCMV inh inconclusive, Marburg entry inh inconclusive and Lassa entry inh -3%.
Screening CCOC(=O)C1(CC2CC2)CCN(Cc2cn(C)c3ccccc23)CC1 returned HCV inhibitor 10µM*, HCMV inh inconclusive, Marburg entry inh inconclusive, Vaccinia mCherry -18%, Vaccinia Venus -22% and Lassa entry inh inconclusive.
For Cn1cnc([N+](=O)[O-])c1Oc1ccccc1 the results were HCV inhibitor inconclusive, HCMV inh -10, Marburg entry inh inconclusive, Vaccinia mCherry 28µM*, Vaccinia Venus inconclusive and Lassa entry inh -7%.
Screening O=C(c1ccc2c(c1)N(Cc1cccc(F)c1)C(=O)c1ccccc1S2)N1CCCC1 returned HCMV inh 3, Vaccinia mCherry -10%, Vaccinia Venus 0% and Lassa entry inh -24%[46.1 µM].
COc1cccc(/C=C/C(=O)NCc2ccc(S(N)(=O)=O)cc2)c1 was read as HCV inhibitor 10µM*, HCMV inh 25, Marburg entry inh -7%[46.1 µM], Vaccinia mCherry -9%, Vaccinia Venus -5% and Lassa entry inh 4%.
c1ccc(CNc2nc3ccccc3[nH]2)cc1 was read as HCV inhibitor 9%, HCMV inh 88, Marburg entry inh inconclusive, Vaccinia mCherry -22%, Vaccinia Venus -15% and Lassa entry inh inconclusive.
COc1ccccc1-c1sc2cc3c(cc2c1C#CC1(O)CCCCC1)OCO3 was read as HCV inhibitor inconclusive, HCMV inh -23, Vaccinia mCherry inactive and Vaccinia Venus -21%.
C=CC(=O)Nc1cccc(Oc2ncnc3[nH]cc(-c4cnc5ccccc5c4)c23)c1 was read as HCV inhibitor inconclusive, HCMV inh 16, Vaccinia mCherry inconclusive and Vaccinia Venus 11µM*.
For OC(CCCN1CCC(O)(c2ccc(Cl)cc2)CC1)c1ccc(F)cc1 (centres undefined) the results were HCV inhibitor inconclusive, HCMV inh 10, Marburg entry inh inconclusive, Vaccinia mCherry -4%, Vaccinia Venus -15% and Lassa entry inh inconclusive.
`CCCCN(C)C(=O)C1CCC(Cn2c(=O)[nH]c3ccsc3c2=O)CC1` (centres undefined) gave HCMV inh -23, Vaccinia mCherry -15%, Vaccinia Venus 1% and Lassa entry inh 6%[46.1 µM].
For Cc1ccc(C#N)c(SCc2cc3c(cc2Cl)OCO3)n1 the results were HCV inhibitor 8%, HCMV inh 4, Marburg entry inh -5% and Lassa entry inh -23%.
For CCOc1ccc(C(=O)NCc2cccs2)cc1 the results were HCV inhibitor -8%, HCMV inh 65, Marburg entry inh 20% and Lassa entry inh 11%.
`Oc1c(Cl)cc(Cl)cc1/C=N/Nc1ncc(Br)cn1` gave HCV inhibitor 2.2µM*, HCMV inh -94*, Marburg entry inh inconclusive, Vaccinia mCherry 1.6µM*, Vaccinia Venus inconclusive and Lassa entry inh inconclusive.
CCOC(=O)c1cnc(-n2nc(C)cc2C)nc1NC1CCCCC1 was read as HCV inhibitor 5.6µM*, HCMV inh -87*, Marburg entry inh 6.3µM*, Vaccinia mCherry inconclusive, Vaccinia Venus inconclusive and Lassa entry inh inconclusive.
Screening CCN(CC)c1nc(C=Cc2ccc(N(C)C)cc2)c2nccnc2n1 returned HCMV inh -25, Vaccinia mCherry 40% and Vaccinia Venus inactive.
N#C/C(=C\Nc1ccccc1O)c1nc2ccccc2o1 was read as HCV inhibitor 10µM*, HCMV inh -95*, Marburg entry inh inconclusive, Vaccinia mCherry inconclusive, Vaccinia Venus inconclusive and Lassa entry inh inconclusive.
Screening Cc1ccc(C)c(N2CCN(S(=O)(=O)c3ccc(-c4cc(C(F)(F)F)on4)s3)CC2)c1 returned HCMV inh -16, Vaccinia mCherry -8%, Vaccinia Venus -8% and Lassa entry inh inconclusive.

Compound activity from PubChem BioAssay.
